Rows were chosen to be rich in hits. Some 9% of all compounds tested hit in one or more screens of this group.
BAZ2B block: qHTS Assay for Inhibitors of BAZ2B; AID 504333, 2011; hit rate 4.4% among 360,000; Potency, µM (top dose mostly 114 µM), inactives show top-dose activity change, negative = inhibition, most hits filed as inhibitors; AlphaScreen BAZ2B-H3K14Ac peptide displacement; also: % is scaled to controls: 0 for no effect and ±100 for the full control effect; nearly all actives have a fitted effect of over 60% in size
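Inhibition is scored as reduced AlphaScreen emission. The BAZ2B/b-H3(5-23)K14Ac complex (50 nM each) in PBS pH 7.4, 0.01% Tween-20 meets compound (up to 110 uM) for 30 min at RT before bead addition.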
G9a inh: qHTS Assay for Inhibitors of Histone Lysine Methyltransferase G9a; AID 504332, 2011; Potency, µM (series often up to 102 µM), for the others: at the highest dose activity, negative = inhibition, actives largely listed as inhibitors; hit rate 8.8% among 350,000; Histone-lysine N-methyltransferase EHMT2 (Homo sapiens), Q96KQ7; G9a H3K9 monomethylation, AlphaScreen, 2 h; also: % is scaled to controls: 0 for no effect and ±100 for the full control effect; nearly all actives have a fitted effect of over 75% in size
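Enzyme 20 nM + cpd, 15 min RT; add b-H3K9 pep 500 nM / SAM 20 uM; 2 h RT; anti-H3K9me1 Ab 0.5 ug/mL + SA donor / anti-rabbit acceptor beads 20 ug/mL each, 10 min; AlphaScreen read.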
JMJD2A Tudor inh: qHTS Assay for Inhibitors of JMJD2A-Tudor Domain; Potency, µM (doses to about 114 µM), inactives show top-dose activity change, negative = inhibition, most hits filed as inhibitors; AlphaScreen JMJD2A-Tudor / H3K4me3 peptide binding; hit rate 4.4% among 390,000; AID 504339, 2011; also: % is scaled to controls: 0 for no effect and ±100 for the full control effect; nearly all actives have a fitted effect of over 50% in size
HP1b chromo inh: HTS for Inhibitors of HP1-beta Chromodomain Interactions with Methylated Histone Tails | Chromobox protein homolog 1 (Homo sapiens), P83916 | AlphaScreen HP1-beta / biotin-H3K9me3 peptide binding | Potency, µM (doses to about 114 µM), without a hit: at the highest dose activity change, negative = inhibition, hits mostly inhibitors | hit rate 0.56% among 390,000; also: nearly all actives have a fitted effect of over 70% in size
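Compound inhibition of the preformed complex between 50 nM HP1-beta and 50 nM biotinylated H3K9me3 peptide was read by AlphaScreen. Buffer was PBS pH 7.4 with 0.01% Tween-20. Incubations ran 30 min at room temperature, with 10 ug/mL donor/acceptor beads.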
PLK1 PBD inh: qHTS for Inhibitors of PLK1-PDB (polo-like kinase 1 - polo-box domain): Primary Screen | hit rate 2.8% among 360,000 | Potency, µM, inactives show max response, negative = inhibition, usual class: inhibitors | Plk1 PBD binding of FITC phosphopeptide, fluorescence polarization | AID 720504, 2013; also: series mostly up to about 57 µM; % is scaled to controls: 0 for no effect and ±100 for the full control effect; nearly all actives have a fitted effect of over 65% in size
12-LOX inh: Primary qHTS assay for inhibitors of human arachidonate 12S-lipoxygenase (ALOX12): Round 2; Polyunsaturated fatty acid lipoxygenase ALOX12 (Homo sapiens), P18054; purified 12hLO, xylenol orange hydroperoxide absorbance; Potency, µM (titrated, usually from 108 µM), for the others: top-dose activity change, negative = inhibition, actives largely listed as inhibitors; hit rate 1.1% among 580,000; AID 1671190, 2021; also: % is scaled to controls: 0 for no effect and ±100 for the full control effect
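Purified human 12hLO (150 nM final) in 25 mM Hepes, 0.01% Triton X-100, pH 7.0 was preincubated 15 min at room temperature with compound. Then 40 uM arachidonic acid was added, 30 min. Hydroperoxide was read by Fe-XO absorbance ratio 573/405 nm.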
Numbers without * were called inactive; i = inactive; ? = inconclusive; nt = not tested or not shown; [ ] = remark or other dose. Calls follow the shape of the dose curve; as a rule, active = well fitted curve in the direction sought with a large enough effect; inconclusive = small, poorly fitted or top-dose-only effect, or another doubt; inactive = no such curve, though single readings can be large; an effect the other way counts as inactive or inconclusive. Potency is read from the fitted curve at half-maximal effect.

SMILES | BAZ2B block | G9a inh | JMJD2A Tudor inh | HP1b chromo inh | PLK1 PBD inh | 12-LOX inh
COn1c(-c2ccccc2)nc2c1CCc1c-2no[n+]1[O-] | 6% | 14%[59 µM] | -6% | 19% | -12% | -8%
CCn1c(SCC(=O)c2ccc(F)cc2)nnc1-c1ccoc1C | -14% | -36%[12.7 µM] | ? | -4% | -11% | 6%
COC(=O)CC1Oc2ccc(C)cc2-n2cc(-c3ccc(C)cc3)nc21 (stereo not given) | 50µM* | ? | -29% | 7% | nt | ?
Cc1ccc(C(=O)OCC(=O)NCCNC(=O)COC(=O)c2ccc(C)o2)o1 | -8% | 56µM* | -4% | 18% | -3% | ?
CC[C@]12c3[nH]c4cc(CCC(=O)N(C)C)ccc4c3CCN1C(=O)[C@@H](CC(=O)NCCCN(C)C)C[C@@H]2C(=O)N1CCN(C(=O)C2CC2)CC1 | nt | nt | -20% | 7% | -9% | 5%
O=C(Nc1ccccn1)Nc1ccccc1[N+](=O)[O-] | 0% | 2% | -6% | 16% | -8% | 0%
CCn1c(SCC(=O)NCCc2ccccc2)nnc1-c1ccco1 | -3% | 40µM* | 7% | 31% | -1% | 2%
CCN(CC)c1ccc(/C=N/N2CCN(Cc3ccc(C)cc3)CC2)c(O)c1 | -12% | -50%[12.7 µM] | ? | ? | -10% | -10%
O=[N+]([O-])c1ccc(C2CN=C(Nc3ccccc3)S2)cc1 (stereo not given) | ? | 45µM* | -30% | 0% | -20% | 0%
CN1CCC(N2CCN(C3CN(Cc4cn(Cc5cccc(C(F)(F)F)c5)nn4)S(=O)(=O)C3)CC2)CC1 (stereo not given) | nt | nt | nt | nt | -7% | 5.6µM*
CCOC(=O)c1c(NC(=O)c2cc(-c3ccc(Cl)s3)nc3ccccc23)sc(C(N)=O)c1C | -1% | -5%[59 µM] | -8% | 38% | -10% | -19%
O=C([C@@H]1CCCN1C(=O)c1cccs1)N1CCN(S(=O)(=O)c2cccc(F)c2)CC1 | -4% | ? | -7% | 55% | 0% | 0%
O=C(Nc1ccccc1C(F)(F)F)N1CC=C(c2c[nH]c3ccccc23)CC1 | ? | -42%[59 µM] | -35% | -12% | nt | -14%
O=C(COC(=O)C1=COCCO1)Nc1ncc(C(F)(F)F)cc1Cl | 16% | 16%[59 µM] | 8%[11.4 µM] | -19% | ? | ?
CCOC(=O)c1[nH]c(C)c(CCC(=O)NCc2ccc(OCC)cc2)c1C | -15% | -16%[59 µM] | -28% | 20%[57 µM] | nt | -14%
CCOc1ccccc1NC1(c2ccccc2)C(=O)c2ccccc2C1=O | ? | 11µM* | 11µM* | ? | nt | -1%
COc1ccc(-n2cc(-c3ccccc3)c3c(NN4CCOCC4)ncnc32)cc1 | ? | 50µM* | ? | ? | -5% | -1%
O=C(O)c1ccc(Cl)c(S(=O)(=O)N(Cc2ccccc2)c2ccc(Cl)cc2)c1 | -23% | 50µM* | -17% | 17% | 30µM* | ?
COc1ccc(-c2nnn(CC(=O)NC(=O)NC3CCCCC3)n2)cc1OC | 4% | 9%[2.33 µM] | -9% | 37% | 7% | 207%
O=C1C(=O)N(Cc2ccncc2)C(c2cccc(O)c2)/C1=C(\O)c1ccc2c(c1)OCCO2 (stereo not given) | ? | 45µM* | -22% | 13% | -9% | ?
NC(=O)CSc1nnc(-c2ccccn2)n1N | 22µM* | -7% | 71µM* | 30% | 4% | ?
Cc1c(NC(=O)c2cc3ccccc3oc2=O)c(=O)n(-c2ccccc2)n1C | -1% | 25µM* | -4% | 9% | -8% | 4%
CCOc1cc(C(=O)N/N=C/C(Br)=C/c2ccccc2)cc(OCC)c1OCC | -5% | 16%[59 µM] | -3% | 48% | -7% | 30%
Nc1ccn(C2OC(CO)C(O)C2O)c(=O)n1 (stereo not given) | nt | nt | nt | nt | nt | -13%
OC[C@H]1O[C@@H](OC[C@H]2O[C@@H](O)[C@H](O)[C@@H](O)[C@@H]2O)[C@H](O)[C@@H](O)[C@@H]1O | nt | nt | nt | nt | nt | 2%
SMILES | BAZ2B block | G9a inh | JMJD2A Tudor inh | HP1b chromo inh | PLK1 PBD inh | 12-LOX inh
C=CCn1c(SCC(=O)NCCc2ccccc2)nnc1C(C)NC(=O)c1cccs1 (stereo not given) | -3% | 18%[59 µM] | -23% | 20% | -2% | ?
O=C(NC1CC1)C1CC(=O)N(c2cccc(Cl)c2)C1 (stereo not given) | -38% | 25µM* | -3% | 43% | -3% | i
Oc1cccc2cc3cccc(O)c3c(O)c12 | 40µM* | ? | ? | -8% | ? | nt
O=C(NCCc1ccc(Cl)cc1)c1ccc2ccccc2n1 | 3% | ? | ? | 101% | 0% | -15%
CCc1ccc(NC(=O)CS(=O)CC(=O)Nc2ccc(N3CCOCC3)cc2)cc1 (stereo not given) | 79µM* | 50µM* | 40µM* | 4% | -13% | -16%
O=C(NC1CCCCC1)Oc1ccccc1 | -1% | 18% | 3% | 32% | -4% | 0%
CCOC(=O)c1cccc(NC(=O)c2ccc(-n3cnc(NC(C)=O)c3)cc2)c1 | nt | nt | nt | nt | nt | -1%
CSCCC(NS(=O)(=O)c1ccccc1)C(=O)Nc1nccs1 (stereo not given) | 4% | 8.9µM* | -21% | 18% | ? | ?
CCS(=O)(=O)N1CCN(c2cc3c(cc2[N+](=O)[O-])n(C)c(=O)n3C)CC1 | 56µM* | ? | -31% | -22% | ? | -2%
COc1ccc(-c2nn(-c3ccccc3)cc2C(=O)NC(=S)NNC(=O)c2ccncc2)cc1 | -15% | 32µM* | ? | ? | -27% | 32µM*
CN(C)C(=O)c1cccn1-c1ncc(C(F)(F)F)cc1Cl | -2% | 11% | -18% | 36% | 4% | 6%
O=C(NCCC1=CCCCC1)C1CCN(c2nc3ccccc3o2)CC1 | 7% | -13% | -11% | 24% | 1% | -6%
O=C(OCCN1CCCCC1)c1ccccc1Cl | -20% | ? | -12% | 17% | -3% | 55%
Cc1cccc(C(=O)N/N=C/c2ccccc2C)c1 | nt | nt | nt | nt | nt | 50%
CCOC(=O)C1CCCN(S(=O)(=O)c2ccc3c4c2CC(=O)N4CC(C)S3)C1 (stereo not given) | -28% | 45µM* | -15% | 37% | -3% | 2%
CCc1ccccc1OCCOc1ccc(C)cc1OC | 73% | 47%[59 µM] | -27%[11.4 µM] | 93% | 3µM* | 12%
COC(=O)CCc1c[nH]c2ccc([N+](=O)[O-])cc12 | nt | nt | -14% | 6%[57 µM] | 3% | -5%
COc1ccc(OC)c(NC(=O)CSCc2cc(=O)n3cc(C)ccc3n2)c1 | nt | nt | nt | nt | nt | 12%
O=C(Nc1ccc2c(c1)CCC2)c1cnn2c1NC(c1ccco1)CC2C(F)(F)F (stereo not given) | 9% | -15%[59 µM] | 8%[11.4 µM] | -1% | 27µM* | 119%
Cc1cc(C)cc(NC(=O)CSc2nc(N)c(NC(=O)c3ccc(Br)o3)c(=O)[nH]2)c1 | -29% | -3% | -3% | 27% | -5% | -21%

High-throughput results as filed in PubChem BioAssay.
